Results on 54 compounds are retold here after PubChem BioAssay AID588511 (Johns Hopkins Ion Channel Center, 2011).

Hit rate of the full screen: of about 310,000 compounds, about 3,600 (1.2%) were called active.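 How the source made its calls: active means ratio plate-corrected score three or more library SD toward inhibition, starting fluorescence score within five deviations; inactive means the rest.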 This excerpt belongs to a sample that is enriched for actives.

In the assay the target is Anoctamin-1 (Mus musculus) (UniProt Q8BHY3). Nature of the assay: blockers of mouse ANO1 Ca-activated Cl channel – cell-based, HTS, primary screen (AID 588511).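 On normalized B-score (activity score, 25-100; higher = stronger inhibition): score derived from kinetic fluorescence span divided by baseline fluorescence per well.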 The note with it: HEK293 TMEM16A/YFP iodide influx fluorescence, ionomycin; at 10 µM.
Sequence of Anoctamin-1 (Mus musculus) (Q8BHY3 whole entry, looked up): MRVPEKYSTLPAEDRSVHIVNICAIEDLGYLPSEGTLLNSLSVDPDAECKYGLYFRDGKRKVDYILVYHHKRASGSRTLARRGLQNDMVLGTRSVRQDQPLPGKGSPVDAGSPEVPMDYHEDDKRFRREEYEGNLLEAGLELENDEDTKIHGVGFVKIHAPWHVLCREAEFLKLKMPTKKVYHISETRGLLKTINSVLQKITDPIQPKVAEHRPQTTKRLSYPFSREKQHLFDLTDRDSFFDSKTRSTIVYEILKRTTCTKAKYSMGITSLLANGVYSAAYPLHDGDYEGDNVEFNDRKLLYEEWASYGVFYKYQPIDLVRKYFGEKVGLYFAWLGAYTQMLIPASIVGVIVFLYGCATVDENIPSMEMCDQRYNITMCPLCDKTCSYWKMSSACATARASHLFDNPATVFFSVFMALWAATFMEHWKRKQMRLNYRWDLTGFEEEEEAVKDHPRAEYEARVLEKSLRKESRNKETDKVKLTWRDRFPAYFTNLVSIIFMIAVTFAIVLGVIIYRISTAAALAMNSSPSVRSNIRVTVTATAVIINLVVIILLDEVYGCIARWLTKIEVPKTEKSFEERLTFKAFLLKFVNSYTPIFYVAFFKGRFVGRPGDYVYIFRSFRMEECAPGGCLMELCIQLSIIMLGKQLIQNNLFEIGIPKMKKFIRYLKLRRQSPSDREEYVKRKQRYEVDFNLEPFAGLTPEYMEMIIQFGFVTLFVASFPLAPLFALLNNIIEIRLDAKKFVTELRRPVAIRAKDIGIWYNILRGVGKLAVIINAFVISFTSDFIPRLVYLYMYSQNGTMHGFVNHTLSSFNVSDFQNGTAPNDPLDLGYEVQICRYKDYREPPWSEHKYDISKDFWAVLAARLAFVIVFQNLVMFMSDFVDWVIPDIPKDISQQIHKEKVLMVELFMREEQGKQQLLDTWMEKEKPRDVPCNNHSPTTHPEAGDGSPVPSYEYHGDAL
On to `COCCn1c(=O)[nH]c(=O)c2cc(C(=O)c3cc(OC)ccc3O)cnc21`, for which the normalized B-score (activity score, 25-100; higher = stronger inhibition) result was “inactive”. As for `CC(Oc1ccc(Cl)cc1)c1ccnn1S(C)(=O)=O` (centres undefined), the normalized B-score (activity score, 25-100; higher = stronger inhibition) result is “inactive”. For `COC(=O)c1ccc(COC(=O)c2c(C)nn(Cc3ccccc3Cl)c2Cl)o1` the value was 25 (active); for `C=CCn1c(CNS(=O)(=O)c2ccc(Br)cc2)nnc1SC`, “inactive”; for `Cc1cccc(NC(=O)CSc2nnc(CCCCCNC(=O)OC(C)(C)C)o2)c1C`, “inactive”. On to `COc1ccc(NC(=O)C2COc3ccccc3O2)cc1` (centres undefined), for which the normalized B-score (activity score, 25-100; higher = stronger inhibition) entry was “inactive”. For the compound `O=C1NC(c2ccccc2)=NC1(Nc1ccccn1)C(F)(F)F` (centres undefined), the normalized B-score (activity score, 25-100; higher = stronger inhibition) entry was “inactive”. Regarding `Fc1ccc(-c2nnc(CSc3nnc(-c4ccc5c(c4)OCO5)o3)o2)cc1`, the normalized B-score (activity score, 25-100; higher = stronger inhibition) result was “inactive”. For `COc1ccc(Nc2ncnc3sc(-c4ccccc4)cc23)c(OC)c1`, the normalized B-score (activity score, 25-100; higher = stronger inhibition) result is “inactive”. Under `Cn1cncc1COC(=O)c1ccc(Cl)cc1` stands “inactive”. As to `Cc1cc(F)ccc1N1CCC(N2CCN(C)C(CCO)C2)CC1` (centres undefined), the normalized B-score (activity score, 25-100; higher = stronger inhibition) entry is “inactive”.

Consider `COc1cccc(/C=C/C(=O)Nc2ccc3c(c2)OCCO3)c1`, for which the normalized B-score (activity score, 25-100; higher = stronger inhibition) result is “inactive”. Regarding `CNC(=O)c1[nH]cnc1C(=O)N[C@@H](CC(C)C)C(=O)OCc1ccccc1`, the normalized B-score (activity score, 25-100; higher = stronger inhibition) is 25 (active).

Regarding `COc1ccc(CN(C)C(=O)CC(c2ccccc2)c2ccccc2)cc1`, the normalized B-score (activity score, 25-100; higher = stronger inhibition) is 25 (active). For `CN(Cc1ccccc1)C(=O)CCc1ccccc1` the value was “inactive”; for `CCCCCCCCCCOC(=O)Cn1c(COc2cccc(OC)c2)[n+](C)c2ccccc21`, “inactive”. Regarding `COc1cc(NC(=O)C2=CC(c3ccco3)=NS(=O)(=O)N2C)cc(OC)c1OC`, the normalized B-score (activity score, 25-100; higher = stronger inhibition) entry is “inactive”. Under `COc1ccc(-c2nc(SCC(=O)N3CCCC3)n[nH]2)cc1` stands “inactive”.

Regarding `CC(C)OCCCNC(=O)c1cc(Sc2ccc(F)cc2)nc2ccccc12`, the normalized B-score (activity score, 25-100; higher = stronger inhibition) result was “inactive”. Turning to `COc1ccc(C(=O)COC(=O)CNC(=O)c2cccs2)cc1Br`, the normalized B-score (activity score, 25-100; higher = stronger inhibition) result is “inactive”. For `Cc1oc2nc(SCC(=O)NCc3cccnc3)nc(N)c2c1C` the value was 100 (active); for `CC(=O)c1cccc(NC(=O)N2CCCC2C(=O)NCCc2ccccc2)c1` (centres undefined), “inactive”. Consider `O=C(NC(=S)Nc1ccccc1C(=O)O)c1ccc(-c2ccc(Br)cc2)o1`, for which the normalized B-score (activity score, 25-100; higher = stronger inhibition) was 100 (active). Under `CC(=O)N/N=C(\C)c1ccc(Br)cc1Br` stands “inactive”.

As to `Cc1occc(=O)c1OCc1ccc(F)cc1`, the normalized B-score (activity score, 25-100; higher = stronger inhibition) entry is “inactive”.

Take `O=C(Nc1nc2ccc([N+](=O)[O-])cc2s1)c1ccc(S(=O)(=O)N2CCCc3ccccc32)cc1`: the normalized B-score (activity score, 25-100; higher = stronger inhibition) is 100 (active). Turning to `COc1ccc(S(=O)(=O)N(CCCN2CCCC2=O)Cc2cc3c(C)ccc(C)c3[nH]c2=O)cc1`, the normalized B-score (activity score, 25-100; higher = stronger inhibition) entry was “inactive”.

In the case of `CCCCC(=O)NNC(=S)NC(=O)C(c1ccccc1)c1ccccc1`, the normalized B-score (activity score, 25-100; higher = stronger inhibition) was 25 (active). For `Cc1cc(C(F)F)n2nc(C(=O)Nc3ccc(S(=O)(=O)NC45CC6CC(CC(C6)C4)C5)cc3)nc2n1` the value was “inactive”. For `CC(C)NC(=O)/C(C#N)=C\c1ccc(N(C)C)c(Br)c1`, the normalized B-score (activity score, 25-100; higher = stronger inhibition) entry is “inactive”. On to `O=c1[nH]c(SCc2ccccc2)nnc1-c1ccccc1`, for which the normalized B-score (activity score, 25-100; higher = stronger inhibition) entry is “inactive”. For `COc1ccc(C(=O)CCC(=O)Nc2ccc(Cl)cc2)cc1` the value was “inactive”. Under `C[C@@H]1C[C@@H]2O[C@H]2/C=C\C=C\C(=O)Cc2c(Cl)c(O)cc(O)c2C(=O)O1` stands “inactive”; under `COCCNS(=O)(=O)c1cc(Br)ccc1OC`, “inactive”; under `O=c1cc(C(F)(F)F)[nH]c(=O)n1C1CCCCC1`, 25 (active).

For `CCn1c(=O)c(=O)n(CC)c2cc(S(=O)(=O)N3CCc4ccccc43)ccc21`, the normalized B-score (activity score, 25-100; higher = stronger inhibition) entry is “inactive”. For `c1ccc2c(c1)C(=NC1CCCCC1)NC2=NC1CCCCC1`, the normalized B-score (activity score, 25-100; higher = stronger inhibition) entry is “inactive”.

As to `CCCCn1c(SCc2ncc(-c3ccccc3)o2)nc2cc(S(N)(=O)=O)ccc21`, the normalized B-score (activity score, 25-100; higher = stronger inhibition) was 25 (active). Under `Cc1ccc(/C=N/NC(=O)C(NC(=O)c2ccccc2)c2n[nH]c(=O)c3ccccc23)cc1` (centres undefined) stands “inactive”; under `CC(C)NS(=O)(=O)c1ccc(NC(=O)C2CCCCC2)cc1`, “inactive”; under `NC(=O)c1ccc(Nc2ccc3c(c2)CCC3)c([N+](=O)[O-])c1`, “inactive”.

On to `COc1ccc2[nH]cc(/C=C(/C#N)S(=O)(=O)c3ccccc3)c2c1`, for which the normalized B-score (activity score, 25-100; higher = stronger inhibition) is 100 (active). For `CCOC(=O)C1=C(CN2CCc3ccccc32)NC(=O)NC1c1ccc(Cl)cc1` (centres undefined) the value was “inactive”; for `Cc1nc(SCC(=O)N2CC(=O)Nc3ccccc32)c2c(C)c(C)sc2n1`, “inactive”.

For `O=C(CC(Cc1ccccc1)C(=O)O)NCCc1ccc2c(c1)OCO2` (centres undefined), the normalized B-score (activity score, 25-100; higher = stronger inhibition) entry is “inactive”. For `O=C(/C=C/c1ccc(F)cc1)Nc1cccc(S(=O)(=O)Nc2cccc(C(F)(F)F)c2)c1` the value was “inactive”; for `Cc1ccc(CSc2nc(-c3ccccc3)c(C#N)c(=O)[nH]2)cc1`, 100 (active). For `Cc1ccc2nsnc2c1NC(=O)c1ccccc1[N+](=O)[O-]` the value was “inactive”; for `CC(C)(C)C(=O)/C(C#N)=C/c1ccc(O)cc1`, 25 (active); for `CCN1CCN(C(=O)C2CCN(S(=O)(=O)c3cc(Cl)ccc3Cl)CC2)CC1`, “inactive”. With `Cc1cccnc1NC(=O)Cn1c(=O)oc2ccccc21`, the normalized B-score (activity score, 25-100; higher = stronger inhibition) result was “inactive”. As to `Fc1ccccc1COc1cccc2cccnc12`, the normalized B-score (activity score, 25-100; higher = stronger inhibition) result is “inactive”.

Take `O=C(CN1C(=O)S/C(=C\c2ccccc2F)C1=O)NCCCn1ccnc1`: the normalized B-score (activity score, 25-100; higher = stronger inhibition) entry is “inactive”. Consider `Cc1ccc(N2CC(C(=O)N3CCC4(CC3)CC(=O)c3ccccc3O4)CC2=O)cc1C` (centres undefined), for which the normalized B-score (activity score, 25-100; higher = stronger inhibition) result was “inactive”.
